We go through eight compounds from PubChem BioAssay (NCI).

What all share (test): NCI-60 one-dose screen, 48 h (100 = growth as untreated, 0 = no growth, -100 = all killed)
What all share (conditions): 10 µM unless noted

Test [1] has as its system HCT-15 colon.
Test [2] deals with HT29 colon.
The test system of test [3] is SNB-75 CNS.
Test [4] deals with SNB-19 CNS.
Test [5] has as its system U251 CNS.
In test [6] the test system is PC-3 prostate.
Test [7] has as its system SK-MEL-5 melanoma.
In test [8] the test system is UACC-62 melanoma.
Test [9] deals with LOX IMVI melanoma.
For test [10], the system named is SK-MEL-28 melanoma.
The test system of test [11] is SK-MEL-2 melanoma.
Test [12] relates to SN12C renal.
In test [13] the test system is UO-31 renal.
Test [14] has as its system TK-10 renal.
For test [15], the system named is ACHN renal.
For test [16], the system named is CAKI-1 renal.
For test [17], the system named is A498 renal.
Test [18] relates to CCRF-CEM leukemia.
The subject of test [19] is MOLT-4 leukemia.
Test [20] relates to EKVX NSCLC.

Each structure is given as a SMILES string. The panel holds about 83,000 compounds, 20% with a hit somewhere; the sample as a whole holds those more often.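 Cells were grown in 96-well plates and exposed to the test compound at a single concentration for 48 hours; results are reported as percent growth, with values below 10 considered active.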 Unmarked numbers belong to inactive results. Activity calls are given as the source filed them.

Turning to `COc1ccc(NC(=O)Nc2ccc3c(ccn3C(=O)c3cccc(F)c3)c2)cc1`, the growth was 71.6% in test [1]; 64% in test [2]; 44% in test [3]; 80.8% in [4]; 54.4% in test [5]; 77.4% in test [6]. Also, the growth was 76.6% in test [7]; 65.9% in [8]; 57% in test [9]; 87.2% in [10]; 94.5% in [11]; 50.7% in test [12]. Moreover, the growth in test [13] was 94.1%; in test [14], 103%; in test [15], 53.9%; in [16], 90.1%; in test [17], 88.7%; in test [18], 56.3%. Besides, the growth in test [19] was 73.2%.

On to `NC(N)=Nc1ccc(Oc2cccc(NC(N)=Nc3ccc(I)cc3F)c2)cc1`, for which the growth in test [1] is 86.9%; in test [2] it was 62.5%; in test [3], 73.2%; in test [4] it was 20.7%; in test [5], 47.4%; in test [6], 27.5%. Moreover, the growth in test [7] is 74%; in [8], 77.8%; in test [9] it was 48%; in [10], 85.7%; in test [11] it was 85.9%; in test [20], 71.6%. Also, the growth was 54.3% in test [12]; 95.7% in [13]; 85.7% in test [14]; 101% in test [15]; 77.3% in test [18]; 78.9% in test [19].

Consider `COc1ccc(Cn2cc3c(c2-c2cc(OC)c(OC)c(OC)c2)CCc2c(CN4CCOCC4)noc2-3)cc1`, for which the growth in test [1] was 15.3%; in test [2], 11.7%; in test [3] it was 18%; in test [4], 27.1%; in test [5], 27.9%; in test [6], 31.9%. The growth in test [7] was 17.3%; in test [8], 19.1%; in test [9], 33.5%; in test [10], 60.7%; in test [11] it was 62.4%; in test [12], 31.6%. For the same compound, the growth in test [13] was 39.5%; in [14] it was 90.1%; in test [15] it was 43.4%; in test [16], 44.6%; in test [17] it was -0.0936% (active); in test [18], 16.3%. The growth in test [19] was 22.7%.

As to `Cn1ccnc1C(=O)/C=C/c1ccc(CNC(=O)c2ccc(S(F)(F)(F)(F)F)cc2)cc1`, the growth in [1] was -5.91% (active); in [2] it was 10.4%; in test [3] it was 57.6%; in test [4], 3.58% (active); in test [5], 8.6% (active); in test [6], 26.4%. Also, the growth in [7] is 61.3%; in test [8] it was 31.2%; in test [9], -80.3% (active); in test [10], 82.4%; in test [11] it was 92.9%; in test [20] it was 40%. In addition, the growth in [13] is 34.7%; in test [14] it was 91.1%; in test [15], 49.8%; in test [16] it was 47%; in [17], 73.5%; in test [18], 2.63% (active). The growth in test [19] was 0.864% (active).

On to `CCOC(=O)c1c(N)c(C#N)cn1-c1cc(OC)c(OC)c(OC)c1`, for which the growth in test [1] was 106%; in [2], 107%; in test [3], 92.7%; in test [4], 101%; in test [5] it was 114%; in test [6] it was 105%. Besides, the growth was 111% in test [7]; 101% in test [8]; 97.8% in test [9]; 108% in test [10]; 129% in test [11]; 96% in test [20]. Besides, the growth was 88.8% in [13]; 99.5% in test [14]; 101% in [15]; 91.8% in test [16]; 93.7% in [17]; 107% in [18]. Besides, in test [19], the growth is 102%.

Turning to `NS(=O)(=O)c1ccc(Nc2nc(N/N=C/CCc3ccccc3)nc(Nc3ccccc3)n2)cc1`, the growth is 105% in test [1]; 107% in test [2]; 112% in test [3]; 104% in test [4]; 104% in [5]; 104% in [6]. Moreover, the growth in test [7] was 99.7%; in test [8] it was 95.8%; in test [9], 95.4%; in [10], 107%; in test [11] it was 105%; in test [20], 97.8%. The growth was 84% in [13]; 105% in [14]; 101% in [15]; 96.9% in test [16]; 93.6% in [18]; 101% in test [19].

As for `Cc1cc(-c2ccc(Cl)cc2)n(Cc2nnc(SCC(=O)Nc3ccc(S(N)(=O)=O)cc3)n2C2CCCCC2)n1`, the growth was 98.4% in test [1]; 108% in [2]; 118% in test [3]; 97.6% in test [4]; 101% in [5]; 101% in [6]. For the same compound, the growth in test [7] is 100%; in test [8], 99.2%; in [9], 101%; in test [10], 106%; in [11], 106%; in test [12] it was 105%. The growth in test [13] was 82.3%; in [14], 106%; in test [15], 104%; in test [16], 99.4%; in test [17], 111%; in test [18] it was 114%. The growth in test [19] was 141%.

In the case of `COc1ccc(-n2c(/C=C3\C(=O)Nc4ccccc43)ccc2CO)cc1`, the growth in [1] is 89.7%; in test [2], 105%; in test [3], 101%; in test [4], 90%; in test [5], 95.1%; in test [6], 96.4%. The growth was 94.5% in test [7]; 83.3% in [8]; 94.6% in test [9]; 101% in [10]; 104% in test [11]; 104% in [12]. Besides, the growth in [13] is 74.1%; in [14] it was 105%; in test [15] it was 93.6%; in test [16], 84.6%; in [17], 107%; in test [18], 97.8%. Further, the growth in [19] is 90.2%.
